Measured values published in PubChem BioAssay (Tox21).
Several values for one entry are separate records, joined by “and”; a condition that tells them apart may be missing. Equal entries are not always repeated. Inconclusive results are not listed. Activity calls are given as the source filed them. Unless noted, the call rests on the fitted dose curve; in most records, active means well fitted curve in the direction sought with a large enough effect in the repeat runs; inconclusive means weak or mixed curves; inactive means no such curve, though single readings can be large; an effect the other way counts as inactive or inconclusive.

How the values were obtained:
[1] = qHTS assay to identify small molecule agonists of the hypoxia (HIF-1) signaling pathway - cell viability counter screen (AID 1224844; calls by dose curve; further: nearly all actives have a fitted effect of over 50% in size; further: potency means the concentration at half of the fitted maximal effect)
Summary of the method: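 Same wells as the HIF-1 reporter screen; ME-180 cells carrying HRE-bla, 17 hr treatment at 37C; CellTiter-Glo luminescence read after 30 min at room temperature.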

[2] = qHTS assay to identify small molecule agonists of H2AX (AID 1224845; active means well fitted activation curve with a large enough effect in the signal ratio in the repeat runs, not every such curve was filed as active; the % refers to the signal ratio; further: potency means the concentration at half of the fitted maximal effect)
Summary of the method: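 Wild-type CHO-K1 cells, plated overnight, exposed 3hr at 37C to 15 concentrations (0.76% DMSO final). Lysed, then HTRF anti-pH2AX (S139) cryptate and anti-H2AX-d2 antibodies, 24 hr room temperature; 665/620 nm emission read.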

[3] = qHTS assay to identify small molecule agonists of the hypoxia (HIF-1) signaling pathway (AID 1224846; active means well fitted activation curve with a large enough effect in the signal ratio in the repeat runs, not every such curve was filed as active; the % refers to the signal ratio)
Summary of the method: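 In ME-180 cells bearing an HRE-bla construct, 17 h treatment with DMSO-dissolved compounds at 37C was followed by CCF4-AM loading to quantify reporter induction.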

[4] = qHTS assay to identify small molecule agonists of H2AX - cell viability counter screen (AID 1224847; calls by dose curve; further: top concentration of the series differs between compounds; nearly all actives have a fitted effect of over 30% in size)
Summary of the method: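 Compounds tested at 15 concentrations were incubated 3 hr at 37C with wild-type CHO-K1 cells; cellular ATP-based luminescence (CellTiter-Glo) indicated viability.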

[5] = qHTS RealTime-Glo MT Cell Viability Assay in HepG2 cells - 24 hour (AID 1224867); further: nearly all actives have a fitted effect of over 50% in size
Summary of the method: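 HepG2 cells (600/well) were dispensed with RealTime-Glo reagents, incubated 5 h at 37 °C, then treated with compounds in DMSO for up to 40 h. Nonlytic NanoLuc luminescence reflecting viable cells was read at each stated time point.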

[6] = qHTS RealTime-Glo MT Cell Viability Assay in HEK293 cells - 32 hour (AID 1224868); further: top concentration of the series differs between compounds; nearly all actives have a fitted effect of over 50% in size
Summary of the method: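 HEK293 cells seeded with NanoLuc/prosubstrate reagent, rested 5 h at 37 C, then dosed and kept at 37 C up to 40 h. Nonlytic real-time luminescence from viable cells read at 0, 8, 16, 24, 32 and 40 h.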

[7] = A CellTox Green Cytotoxicity Assay to monitor cytotoxicity in HEK293 cells - 0 hour (AID 1224869); further: nearly all actives have a fitted effect of over 50% in size
Summary of the method: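 Homogeneous no-lysis format: HEK293 cell suspension mixed with CellTox Green reagent, seeded, incubated 5 h at 37 C/5% CO2, then dosed by pintool with compound in DMSO.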

[8] = qHTS RealTime-Glo MT Cell Viability Assay in HepG2 cells - 40 hour (AID 1224870); further: nearly all actives have a fitted effect of over 50% in size
Summary of the method: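 HepG2 cells (600/well) mixed with RealTime-Glo MT reagent, settled 5 h at 37 C/5% CO2 before compound addition. Nonlytic NanoLuc luminescence from viable-cell prosubstrate reduction read repeatedly during 40 h treatment at 37 C.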

[9] = qHTS assay to identify small molecule antagonists of the estrogen related receptor (ERR) signaling pathway from Tox21 library (AID 1224848); further: nearly all actives have a fitted effect of over 50% in size; further: potency means the concentration at half of the fitted maximal effect
Summary of the method: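 Compounds dissolved in DMSO are pin-transferred onto ERR reporter cells (2,000 per well) that have settled for 6 h at 37 C. Plates then incubate 18 h at 37 C before ONE-Glo luciferase reagent and a luminescence read 30 min later.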

Measured: Potency

COc1ccc([C@@H]2CC(=O)c3c(O)cc(O[C@@H]4O[C@H](CO[C@@H]5O[C@@H](C)[C@H](O)[C@@H](O)[C@H]5O)[C@@H](O)[C@H](O)[C@H]4O)cc3O2)cc1OC
inactive: [1] | [2] | [3] | [4] | [5] | [6] | [7] | [8]

Cc1ccc(C)c(S(=O)(=O)O)c1
inactive: [1] | [2] | [3] | [4] | [5] | [6] | [7] | [8]

CO[Si](CCCNCCN)(OC)OC
inactive: [1] | [2] | [3] | [4] | [5] | [6] | [7] | [8]

CC(C)(C)NC[C@H](O)COc1nsnc1N1CCOCC1
inactive: [1] | [2] | [4] | [5] | [6] | [7] | [8]

NC(=O)c1ncn([C@@H]2O[C@H](CO)[C@@H](O)[C@H]2O)n1
active: [1] 18.3 µM | [2] 53.2 µM
inactive: [4] | [5] | [6] | [7] | [8]

NC1CCCCC1N (centres undefined)
inactive: [1] | [3] | [4] | [9] | [5] | [6] | [7] | [8]

C=CC(=O)NCOCCCC
inactive: [1] | [2] | [3] | [4] | [5] | [6] | [7] | [8]

Cc1ccccc1Cl
inactive: [1] | [2] | [3] | [4] | [5] | [6] | [7] | [8]

O=C(Cl)c1ccc(C(=O)Cl)cc1
inactive: [1] | [2] | [3] | [4] | [5] | [6] | [7] | [8]

O=C1O[C@H]([C@H](O)CO)C(O)=C1O
inactive: [1] | [2] | [3] | [4] | [5] | [6] | [7] | [8]

CCCOCC(C)O (centres undefined)
inactive: [1] | [3] | [4] | [9] | [5] | [6] | [7] | [8]

Nc1nc(N)c2nc(-c3ccccc3)c(N)nc2n1
active: [9] 24.6 µM and 21.7 µM
inactive: [1] | [4] | [5] | [6] | [7] | [8]

O=C(O)C1=NN(c2ccc(S(=O)(=O)O)cc2)C(=O)C1
inactive: [1] | [3] | [4] | [5] | [6] | [7] | [8]

CC(=O)CC(=O)N(C)C
inactive: [1] | [3] | [4] | [5] | [6] | [7] | [8]

CCOC(=O)CC(=O)OCC
inactive: [1] | [3] | [4] | [5] | [6] | [7] | [8]
